Values joined by “and” are separate entries in the source; they are usually repeats but may differ in a detail not shown here. Equal entries are not always repeated. Results filed as inconclusive are left out. Active and inactive are the calls of the source. Unless noted, calls come from the whole dose curve; as a rule, active = well fitted curve in the direction sought with a large enough effect; inconclusive = small, poorly fitted or top-dose-only effect, or another doubt; inactive = no such curve, though single readings can be large; an effect the other way counts as inactive or inconclusive.
Experiments:
[1] = Cell Viability - MRC5 (AID 434; calls by dose curve;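 note: potency is the fitted concentration of half-maximal effect; potency reflects cytotoxicity seen as loss of intracellular ATP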); settings: MRC5 lung fibroblast viability, qHTS
Outline: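 MRC5 normal human lung fibroblasts, 1500 cells/well, exposed to compound for 40 hr at 37 C. Cellular ATP was read by CellTiter-Glo luminescence; data normalized to DMSO and 100 uM tamoxifen, with AC50 from Hill fits.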

[2] = Cell Viability - HUV-EC-C (AID 542); settings: HUV-EC-C endothelial cell viability, qHTS; series mostly up to 92.2 µM; note: % is set by controls: 0 for no effect and ±100 for the full control effect; nearly all actives have a fitted effect of over 35% in size
Outline: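 HUV-EC-C human vascular endothelial cells, 1000/well, exposed to compound for 40 hr at 37 °C in complete medium. Intracellular ATP was read by CellTiter-Glo luminescence. AC50 came from Hill-equation fits of concentration-response data.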

[3] = Cellular Toxicity (caspase-3) HepG2 (AID 654); settings: HepG2 caspase-3 activation, luminescence; series mostly up to 92.2 µM;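 note: cells exposed to compound for 16 hours before reading; 0% = DMSO alone and 100% = caspase signal from 100 µM tamoxifen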
Outline: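 HepG2 cells (1500/well) were treated 16 h at 37 °C in complete medium, then caspase 3/7 activity was read by Caspase-Glo luminescence. Data were normalized to DMSO and 100 uM tamoxifen; AC50 came from Hill-equation fits of qHTS concentration-response.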

[4] = Cellular Toxicity (caspase-3) HUV-EC-C (AID 656); settings: HUV-EC-C cells, caspase-3 activation (apoptosis); series mostly up to 92.2 µM
Outline: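 qHTS; HUV-EC-C, 1000 cells/well; 5 hr settle, 16 hr cmpd, 37°C; Caspase-Glo 3/7, 20 min RT; luminescence. Norm: DMSO = 0%, tamoxifen 100 uM = 100%. Hill-fit AC50.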

[5] = Cellular Toxicity (caspase-3) SHSY5Y (AID 657); settings: SH-SY5Y caspase-3 activation; series mostly up to 91.7 µM
Outline: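 qHTS, SH-SY5Y, 1500 cells/well, 5 h pre-incubation 37 °C; compound 16 h 37 °C; Caspase-Glo 3/7 1 h RT; luminescence. Norm.: DMSO = 0, 10 uM staurosporine = 100%. Hill fit → AC50.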

[6] = Cellular Toxicity (caspase-3) Mesangial (AID 660); settings: mesangial cells, normalized: DMSO 0%, 100 µM tamoxifen 100%; series mostly up to 91.7 µM
Outline: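 Human renal glomerular mesangial cells, 1000/well, 5 h at 37 C before 16 h compound treatment. Caspase-Glo 3/7 luminescence after 20 min; normalized to DMSO and 100 uM tamoxifen, AC50 from Hill fit.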

[7] = Cellular Toxicity (caspase-3) SK-N-SH (AID 661); settings: SK-N-SH caspase-3 activation, qHTS, DMSO as zero, staurosporine as full; series mostly up to 91.7 µM
Outline: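 Human SK-N-SH neuroblastoma cells, 1500/well, were exposed to compounds for 16 hours at 37 °C. Caspase-Glo 3/7 luminescence was normalized to DMSO (basal) and 10 uM staurosporine (100%), and AC50 came from a Hill fit.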

[8] = Cellular Toxicity (caspase-3) H-4-II-E (AID 663); settings: H-4-II-E rat hepatoma; Potency: caspase-3 activation; series mostly up to 92.2 µM;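 note: cells exposed to compound for 16 hr before readout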
Outline: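 Rat hepatoma H-4-II-E cells (1500/well) plated 5 hr, then exposed to compound titrations for 16 hr at 37 °C. Caspase-Glo 3/7 luminescence read after 20 min at RT; data normalized to DMSO and 100 uM tamoxifen, AC50 from Hill fits.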

[9] = Cellular Toxicity (caspase-3) N2a (AID 665); settings: N2a cells, luminescence, normalized: DMSO 0%, 10 µM staurosporine 100%; series mostly up to 92.2 µM;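 note: compound exposure lasted 16 h at 37 °C before readout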
Outline: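 Mouse N2a neuroblastoma cells, 1500 per well, treated 16 h at 37 °C in complete medium; caspase-3/7 activity by Caspase-Glo luminescence after 1 h. Normalized to DMSO and 10 uM staurosporine; AC50 from Hill fits.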

[10] = Cellular Toxicity (caspase-3) NIH 3T3 (AID 666); settings: NIH 3T3 caspase-3 activation, apoptosis/toxicity, 0% DMSO, 100% is 100 µM tamoxifen; series mostly up to 92.2 µM;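 note: caspase signal read after 16 h compound exposure; 0% = DMSO basal and 100% = 100 µM tamoxifen stimulation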
Outline: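 Mouse NIH 3T3 fibroblasts (1000/well) treated 16 h at 37 C; caspase-3/7 activity measured by Caspase-Glo 3/7 luminescence after 20 min. Normalized to DMSO and 100 uM tamoxifen; AC50 from Hill fits.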

[11] = Cellular Toxicity (caspase-3) Renal Proximal Tubule (AID 667); settings: renal proximal tubule cells, primary cells freshly taken from rat; Potency: caspase-3 activation; series mostly up to 91.7 µM;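 note: cells exposed to compound for 16 hours at 37 °C before detection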
Outline: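 AC50 derived by standard Hill fit of concentration-response data, normalized between DMSO basal and 10 uM staurosporine as 100% stimulation. Cells: primary rat kidney proximal tubule, 16 h treatment at 37 °C.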

[12] = MultiTox-Fluor Cytotoxicity Assay - LYMP1-001 - Dead Cells (AID 946); settings: LYMP1-001 lymphoblastoid cells, dead-cell protease fluorescence; series mostly up to 92.2 µM;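 note: 0% = DMSO and 100% = tetraoctylammonium bromide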
Outline: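 LYMP1-001 lymphoblastoid cells (2500/well) treated 16 h at 37 C. Dead-cell protease cleavage of bis-AAF-R110 read at Ex/Em 485/520. Normalized to DMSO and 15 uM tetraoctylammonium bromide; AC50 from Hill fits.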

[13] = MultiTox-Fluor Cytotoxicity Assay - LYMP1-003 - Dead Cells (AID 961); settings: LYMP1-003 lymphoblastoid cells, dead-cell protease fluorescence; series mostly up to 92.2 µM;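 note: 0% = DMSO and 100% = tetraoctylammonium bromide; nearly all actives have a fitted effect of over 70% in size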
Outline: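 LYMP1-003 human lymphoblastoid cells (2500/well) exposed to compound 16 h at 37 C in complete medium; dead-cell protease read with bis-AAF-R110 fluorescence (Ex/Em 485/520) after 60 min at room temperature. Normalized to DMSO and 15 uM tetraoctylammonium bromide; AC50 from Hill fit.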

[14] = MultiTox-Fluor Cytotoxicity Assay - LYMP1-003 - Live Cells (AID 962); settings: LYMP1-003 lymphoblastoid cells, MultiTox-Fluor live-cell protease fluorescence; series mostly up to 92.2 µM;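 note: 0% = DMSO only and full loss = 92 µM tetraoctylammonium bromide; cytotoxic hits lower the live-cell protease signal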
Outline: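 LYMP1-003 lymphoblastoid cells, 2500/well in complete medium, treated 16 h at 37 C; live-cell protease cleavage of GF-AFC read by fluorescence (Ex/Em 405/510) after 60 min reagent; AC50 from Hill fits of concentration-response.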

[15] = Cell Viability - LYMP1-003 - Assay at 24 hr (AID 963); settings: LYMP1-003 lymphoblastoid cell viability; series mostly up to 92.2 µM;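 note: plate controls were DMSO only for no effect and tetraoctylammonium bromide positive control for full effect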
Outline: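 Human lymphoblastoid LYMP1-003 cells, 2500/well, treated 24 h at 37 C in complete medium. Viability read as intracellular ATP by CellTiter-Glo luminescence after 30 min at room temperature; AC50 from Hill-equation fits of qHTS concentration-response.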

[16] = Cell Viability - LYMP1-002 - Assay at 24 hr (AID 993); settings: LYMP1-002 lymphoblastoid cells viability; series mostly up to 92.2 µM; note: % is set by controls: 0 for no effect and ±100 for the full control effect
Outline: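 Human lymphoblastoid LYMP1-002 cells (2500/well) treated 24 h at 37 °C; viability as intracellular ATP by CellTiter-Glo luminescence. Tetraoctylammonium bromide as positive control; AC50 from Hill-equation fits of qHTS concentration-response.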

[17] = qHTS Assay for Identification of Small Molecule Inducers of Hypoxia Response (AID 2120; active = well fitted curve in the direction sought with a large enough effect in the signal ratio, with a control signal flat, not every such curve was filed as active; the % refers to the signal ratio; note: 0% is about no effect); settings: hypoxia response reporter cells, beta-lactamase ratio readout; series mostly up to 104 µM
Outline: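 HRE-bla ME-180 cells in Opti-MEM with 0.5% dialyzed FBS, pre-plated 4-5 h, then compound titration for 17 h at 37 degrees Celsius. CCF4 loaded 2.5 h at room temperature; 460/530 nm ratio gave %Activity and AC50 for induction.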

[18] = biological target: Peroxisome proliferator-activated receptor alpha (Homo sapiens) (UniProt Q07869); assay: qHTS assay for small molecule agonists of the peroxisome proliferator-activated receptor alpha (PPARalpha) signaling pathway (AID 651778); settings: PathHunter PPARalpha complementation, chemiluminescence, 6 h; max response: hits give high values; note: % of control where 0% means no effect
Sequence of Peroxisome proliferator-activated receptor alpha (Homo sapiens) (Q07869 whole entry, looked up, the tested form may be a part): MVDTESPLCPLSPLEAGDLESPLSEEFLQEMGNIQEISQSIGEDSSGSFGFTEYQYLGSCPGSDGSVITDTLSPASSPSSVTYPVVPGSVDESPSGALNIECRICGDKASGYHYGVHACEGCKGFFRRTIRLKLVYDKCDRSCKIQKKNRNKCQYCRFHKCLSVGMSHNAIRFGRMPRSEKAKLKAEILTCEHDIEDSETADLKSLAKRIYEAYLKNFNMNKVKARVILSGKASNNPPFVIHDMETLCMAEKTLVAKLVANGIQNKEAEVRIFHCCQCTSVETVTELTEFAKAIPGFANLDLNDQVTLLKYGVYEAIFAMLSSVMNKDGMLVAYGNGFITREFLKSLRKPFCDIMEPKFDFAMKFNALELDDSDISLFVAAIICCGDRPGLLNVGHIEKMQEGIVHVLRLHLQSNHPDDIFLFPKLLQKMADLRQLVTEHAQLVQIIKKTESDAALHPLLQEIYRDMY
Outline: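 Enzyme-fragment complementation assay in which ligand-bound PPARalpha translocates and forms an active enzyme that generates chemiluminescence. Cells were plated overnight, exposed to compound for 6 hr at 37 C, and then given detection reagent for 60 min at room temperature.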

[19] = qHTS assay for small molecule agonists of the antioxidant response element (ARE) signaling pathway measured by Nrf2-dependant transcriptional activity - cell viability counter screen (AID 720653; active = well fitted curve in the direction sought with a large enough effect in the repeat runs; an effect the other way counts as inactive or inconclusive; note: % is set by controls: 0 for no effect and ±100 for the full control effect); settings: ARE-bla HepG2 viability, CellTiter-Glo ATP luminescence, 16 h; max response: hits give low values
Outline: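 ARE-bla HepG2 cells treated with compounds for 16 h at 37C; this counter screen measures viability as intracellular ATP by CellTiter-Glo luminescence after 30 min at room temperature.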

[20] = qHTS assay for cell viability of the p53RE-bla HCT-116 cell line (AID 743292); settings: p53RE-bla HCT-116 viability, ATP luminescence, 16 h; series mostly up to 95 µM; note: % is set by controls: 0 for no effect and ±100 for the full control effect; nearly all actives have a fitted effect of over 55% in size
Outline: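 ATP-based luminescent viability (CellTiter-Glo, 30 min RT) after 16 h compound treatment at 37 C of p53RE-bla HCT-116 cells, seeded at 4,000 cells/well and rested 5 h before dosing.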

Oc1ccc2c(c1)OCO2
inactive: Potency [1] > 92 µM | Potency [2] | Potency [3] | Potency [4] | Potency [5] | outcome [6] | outcome [7] | Potency [8] | outcome [9] | outcome [10] | Potency [11] | Potency [12] | Potency [13] | Potency [14] | Potency [15] | Potency [16] | Potency [17] | max response [18] -2.87% | max response [19] 5% | Potency [20]

O=[N+]([O-])c1ccc(F)cc1F
inactive: Potency [1] > 92 µM | Potency [2] | Potency [3] | Potency [4] | Potency [5] | outcome [6] | outcome [7] | Potency [8] | outcome [9] | outcome [10] | Potency [11] | Potency [12] | Potency [13] | Potency [14] | Potency [15] | Potency [16] | Potency [17] | max response [18] -5.98% | max response [19] 13.3% | Potency [20]

c1c[nH]cn1
inactive: Potency [1] > 92 µM | Potency [2] | Potency [3] | Potency [4] | Potency [5] | outcome [6] | outcome [7] | Potency [8] | outcome [9] | outcome [10] | Potency [11] | Potency [12] | Potency [13] | Potency [14] | Potency [15] | Potency [16] | Potency [17] | max response [18] -0.778% | max response [19] -2.06% | Potency [20]

CC(C)OCC1CO1 (stereo not given)
inactive: Potency [1] > 92 µM | Potency [2] | Potency [3] | Potency [4] | Potency [5] | outcome [6] | outcome [7] | Potency [8] | outcome [9] | outcome [10] | Potency [11] | Potency [12] | Potency [13] | Potency [14] | Potency [15] | Potency [16] | Potency [17] | max response [18] -4.21% | max response [19] 0.394% | Potency [20]

CCCCNCC
inactive: Potency [1] > 92 µM | Potency [2] | Potency [3] | Potency [4] | Potency [5] | outcome [6] | outcome [7] | Potency [8] | outcome [9] | outcome [10] | Potency [11] | Potency [12] | Potency [13] | Potency [14] | Potency [15] | Potency [16] | Potency [17] | max response [18] -6.73% | max response [19] 3.95% | Potency [20]

Nc1cc([N+](=O)[O-])ccc1O
inactive: Potency [1] > 92 µM | Potency [2] | Potency [3] | Potency [4] | Potency [5] | outcome [6] | outcome [7] | Potency [8] | outcome [9] | outcome [10] | Potency [11] | Potency [12] | Potency [13] | Potency [14] | Potency [15] | Potency [16] | Potency [17] | max response [18] -13.4% and -8.79% | max response [19] -7.79% and -12.9% | Potency [20]

— PubChem BioAssay (NCATS)
